Inconclusive results are not listed. Calls of active or inactive are those of the source. Calls follow the shape of the dose curve; as a rule, active = well fitted inhibition curve with a large enough effect; inconclusive = small, poorly fitted or top-dose-only effect; inactive = flat fitted curve, though single readings scatter.
Each molecule was assayed against Lysosomal acid glucosylceramidase (Homo sapiens) (UniProt P04062) (assay: qHTS Assay for Inhibitors and Activators of N370S glucocerebrosidase as a Potential Chaperone Treatment of Gaucher Disease: Activity in N370S Spleen Homogenate Using a Red Fluorescent Substrate). Conditions: red fluorogenic substrate; series mostly up to 49.6 µM; activity change, negative = inhibition: at the top concentration.
Sequence of Lysosomal acid glucosylceramidase (Homo sapiens) (P04062 whole entry N409S): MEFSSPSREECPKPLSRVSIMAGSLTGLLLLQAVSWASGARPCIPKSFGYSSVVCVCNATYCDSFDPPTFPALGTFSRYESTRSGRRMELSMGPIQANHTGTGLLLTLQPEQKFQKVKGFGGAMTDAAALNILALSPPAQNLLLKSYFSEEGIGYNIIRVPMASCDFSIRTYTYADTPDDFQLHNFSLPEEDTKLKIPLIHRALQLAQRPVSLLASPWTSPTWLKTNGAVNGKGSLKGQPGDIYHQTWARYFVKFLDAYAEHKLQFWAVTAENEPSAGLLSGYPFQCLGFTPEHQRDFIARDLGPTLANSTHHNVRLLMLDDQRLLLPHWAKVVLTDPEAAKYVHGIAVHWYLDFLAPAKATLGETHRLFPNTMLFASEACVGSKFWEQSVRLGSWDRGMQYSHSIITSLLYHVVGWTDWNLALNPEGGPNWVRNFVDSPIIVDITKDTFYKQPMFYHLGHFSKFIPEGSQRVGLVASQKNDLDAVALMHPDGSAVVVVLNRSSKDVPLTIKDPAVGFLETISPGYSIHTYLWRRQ
From the text: NIH Chemical Genomics Center [NCGC]
NIH Molecular Libraries Probe Production Centers Network [MLPCN]
Assay Submitter (PI): Wei Zheng
Glucocerebrosidase (GC) catalyzes the hydrolysis of beta-glucocerebroside to glucose and ceramide in lysosomes. Mutations in the glucocerebrosidase gene result in Gaucher disease, an autosomal recessive lysosomal storage disorder. Many of the mutations encountered in patients with Gaucher disease are missense alterations that may cause misfolding, decreased stability and/or mistrafficking of this lysosomal protein. […] These inhibitors include iminosugar analogs and three non-iminosugar inhibitors identified from a previous HTS of 62,000 compounds with the wild type recombinant enzyme. However, the enhancement of enzyme activity by the chaperone action of an enzyme inhibitor must be balanced against the direct inhibition of the enzyme. An enzyme activator could also function as a chaperone by binding to the enzyme and helping to correct its misfolding and mistrafficking. While activators for GC have not yet been identified, they may have better therapeutic potential than inhibitors. Therefore the discovery and development of chemical activators may provide a new strategy for the chaperone therapy.
We have optimized a new assay using N370S mutant GC derived from the spleen of a Gaucher patient. […] In addition, the MLPCN compound library has expanded, which increases the chance of finding new and better probes.
This confirmation assay tests for compound activity in spleen homogenate from a patient homozygous for the N370S mutation using an alternate resorufin-based substrate.
NCGC Assay Protocol Summary:
This is a fluorogenic enzyme assay with resorufin-beta-D-glucopyranoside as the substrate and mutant N370S glucocerebrosidase from human spleen homogenate as the enzyme preparation. Upon the hydrolysis of this fluorogenic substrate, the resulting product, […] which can be detected by a standard fluorescence plate reader. Data were normalized to the controls for basal activity (without enzyme) and 100% activity (with enzyme). The AC50 values were determined from concentration-response data modeled with the standard Hill equation.
Assay buffer: 50 mM citric acid (titrated with potassium phosphate to pH 5.0), 100 mM potassium chloride, 10 mM sodium chloride, 1 mM magnesium chloride, 0.01% Tween-20.
1536-well assay protocol:
(1) Add 2 ul/well of spleen homogenate (27 ug final)
(2) Add 23 nL compounds in DMSO solution. The final titration was 0.5 nM to 58 uM.
(3) Add 2 ul of substrate (1 mM final)
(4) Incubate at 37C for 40 min.
(5) Add 2 ul stop solution (1M NaOH and 1M Glycine mixture, pH 10)
(6) Detect the assay plate in a ViewLux plate reader (PerkinElmer) with Ex=365 nm and Em=440nm.
Keywords: Glucocerebrosidase, beta-glucosidase, Gaucher Disease, pharmacological chaperone, chaperone therapy, high throughput screening, glucocerebrosidase inhibitor, MLSMR, MLSCN, NIH Roadmap, qHTS and NCGC

Compound	activity change, negative = inhibition	Potency
CCc1ccc(NC(=O)c2cnn3c(C(F)F)cc(C)nc23)cc1	-11.1% (inactive)	
CCCNC(=O)COC(=O)c1ccccc1OCC(=O)Nc1ccc(Br)cc1	-0.819% (inactive)	
CCOc1ccc(N(CC(=O)Nc2ccc(C)cc2)S(=O)(=O)c2c(C)[nH]c(=O)[nH]c2=O)cc1		12.6 µM (active)
COC(=O)c1ccccc1NC(=O)c1ccc2c(c1)C(=O)N(Cc1ccccc1)C2=O	4.22% (inactive)	
O=c1cc(N2CCCCC2)c(-c2ccccc2)nn1Cc1c(Cl)cccc1Cl	-2.62% (inactive)	
CCCCNC(=O)c1ccc(NS(=O)(=O)c2ccccc2)cc1	-6.21% (inactive)	
Nc1nc(-c2ccccc2)c(N=Nc2ccc(Cl)cc2)s1	-1.35% (inactive)	
CSc1ccc(NC(=O)Nc2cc(C)ccn2)cc1	-0.0114% (inactive)	
Cc1cc(C)cc(N(CC(=O)NC2CCCCCC2)S(=O)(=O)c2c(C)[nH]c(=O)[nH]c2=O)c1		0.794 µM (active)
S=C(NCCCc1cnc[nH]1)NCCCN(Cc1ccc(Cl)c(Cl)c1)c1ccc(Br)cn1		2.24 µM (active)
Cc1cc(N2CCOCC2)nc2ccc(NC(=O)CCC3CCCC3)cc12		15.8 µM (active)
Cc1cc(N2CCN(c3ncccn3)CC2)nc2ccc(NC(=O)C3CCC(C)CC3)cc12 (stereo not given)		5.01 µM (active)
O=C(/C=C/c1ccc(O)cc1)c1ccc(O)cc1O		4.47 µM (active)
CC1(C)CC(=O)C2=C(C1)c1c(ccc3ccccc13)NC2c1ccc(Br)o1 (stereo not given)	-4.56% (inactive)	
COc1cccc(CN(C)c2nc(-c3cccs3)nc3ccccc23)c1		2.51 µM (active)
Cc1cc(N2CCOCC2)nc2ccc(NC(=O)C3CCC(C)CC3)cc12 (stereo not given)		3.16 µM (active)
O=C(Nc1cc(Br)ccc1O)c1cnn2c(C(F)F)cc(C3CC3)nc12	0.46% (inactive)	
Cc1cc(N2CCOCC2)nc2ccc(NC(=O)CCC(=O)NC3CCCCC3)cc12	-14.8% (inactive)	
O=C(Nc1cnn(Cc2ccc(F)cc2)c1)c1cnn2c(C(F)F)cc(-c3ccccc3)nc12	5.28% (inactive)	
Oc1ccccc1Nc1nc(NCC2CCCO2)c2ccccc2n1 (stereo not given)	-14.9% (inactive)	

Compound	activity change, negative = inhibition	Potency
Cc1cc(N2CCOCC2)nc2ccc(NC(=O)c3ccco3)cc12	-10.1% (inactive)	
CCc1cc(C(=O)N/N=C/c2c(C)[nH]c3ccccc23)cs1	0.119% (inactive)	
CC1CC(C)CN(C(=O)CSc2nc(Cc3cccs3)nc3ccccc23)C1 (stereo not given)	-2.19% (inactive)	
CCOc1ccc(N(CC(=O)NC2CCCCCC2)S(=O)(=O)c2c(C)[nH]c(=O)[nH]c2=O)cc1		2.82 µM (active)
O=C(COc1ccccc1C(=O)c1cnn(-c2ccccc2)c1)Nc1ccccc1	-1.7% (inactive)	
COc1ccccc1OCC(=O)Nc1oc(-c2ccccc2)c(-c2ccccc2)c1C#N	1.85% (inactive)	
COc1cccc(NC(=O)CSc2nc3ccccc3c(=O)n2Cc2cccs2)c1	-4.03% (inactive)	
COc1cc2c(cc1NC(=O)COC(=O)[C@@H](NC(=O)c1ccccc1)C(C)C)oc1ccccc12	-5.59% (inactive)	
N#Cc1ccccc1Sc1ccccc1C(=O)OCC(=O)NC12CC3CC(CC(C3)C1)C2	-6.41% (inactive)	
Cc1cc(C)n2ncc(C(=O)Nc3cccc(O)c3)c2n1	-4.31% (inactive)	
Cc1cc(N2CCCCC2)nc2ccc(NC(=O)C3CCC(C)CC3)cc12 (stereo not given)		17.8 µM (active)
CC(C)(C)C(=O)OCCNc1nc(-c2ccccc2)nc2ccccc12		3.98 µM (active)
Cc1ccc(Cl)cc1NC(=O)c1ccccc1OCC(=O)Nc1ccc(Cl)cc1	-9.04% (inactive)	
Cc1cc(N2CCC(C)CC2)nc2ccc(NC(=O)C3CCC(C)CC3)cc12 (stereo not given)		11.2 µM (active)
O=C(CSc1nccc(-c2cccs2)n1)Nc1cccc(Cl)c1	-1.32% (inactive)	
Cc1ccc(C)c(N2CCN(C(=O)CCC(=O)Nc3ccc4nc(N5CCOCC5)cc(C)c4c3)CC2)c1		15.8 µM (active)
OCCNc1nc(Nc2ccc(Cl)cc2)nc(N2CCCC2)n1		35.5 µM (active)
Cc1cc(C)n2ncc(C(=O)Nc3ccc(Cl)c(Cl)c3)c2n1	1.27% (inactive)	
CCN(CC)c1ccc(C(=O)Nc2ccc3nc(N4CCOCC4)cc(C)c3c2)cc1		15.8 µM (active)
COc1cccc(NC(=S)N(CCCN2CCOCC2)Cc2cn(C)c3ccccc23)c1		4.47 µM (active)

— PubChem BioAssay AID2613 (National Center for Advancing Translational Sciences (NCATS), 2010)
